Source: PubChem BioAssay (National Center for Advancing Translational Sciences (NCATS))
In the library only some 12% were active in any assay of this set; here they are far more common.
CHX counter: counter-screen for Shiga toxin inhibitors: cycloheximide protein synthesis inhibition; cell reporter, cycloheximide protein synthesis inhibition counterscreen; max response, %; 300,000 tested, 12% active; AID 2314; in the data active means max response mostly above about 13%, no sharp cut-off; inactive means mostly below about 14%; further: read at 38.3 µM for the half of the compounds with a filed dose
LASV entry inh: blocks Lassa virus binding to or entry into cells | Lassa virus pseudotype entry inhibition, cell reporter | 300,000 tested, 1.2% active | AID 540256 | Potency, µM (top dose mostly 37.9 µM), most hits filed as inhibitors; calls by dose curve; tested in HEK293 cells; further: nearly all actives have a fitted effect of over 50% in size
Shiga inhibitor: Shiga toxin inhibition; AID 2315; inhibition, % at 38.7 µM; 290,000 tested, 9.2% active; Vero cells, Shiga toxin protein synthesis inhibition reporter; in the data active means inhibition mostly above about 28%, no sharp cut-off; inactive means mostly below about 43%
MARV entry inh: Marburg virus entry inhibition; Marburg virus pseudotyped entry inhibition, cell reporter; Potency, µM (doses to about 37.8 µM), actives largely listed as inhibitors; 300,000 tested, 1.8% active; AID 540276; calls by dose curve; tested in HEK293 cells
Each line names hits and unclear results; the compound was inactive in the other large screens; ! = not confirmed by another sample.

Cc1cccc(NC(=S)Nn2cnnc2)c1C	CHX counter 38 (no result: LASV entry inh)
CCC(=O)n1nc(-c2ccco2)nc1SCc1ccccc1	CHX counter 35.2, LASV entry inh inconclusive, Shiga inhibitor 31.6
CSc1cccc(NC(=S)N2CCCN(Cc3ccc(F)cc3)C2)c1	LASV entry inh inconclusive, MARV entry inh 6.3µM
CC(=O)N1CCc2c(sc3c2c(=O)n(-c2ccccc2C)c(=O)n3CC(=O)c2ccccc2)C1	none (no result: CHX counter, LASV entry inh, Shiga inhibitor)
Cc1cc2cc(CNC(=O)c3ccc4c(c3)OCO4)ccc2[nH]1	CHX counter 20
c1ccc2sc(NCC3CCCO3)nc2c1 (stereo unspecified)	CHX counter 38, Shiga inhibitor 134, MARV entry inh inconclusive
CCCc1nc2ccc(NC(=O)c3cccs3)cc2c(=O)n1Cc1ccccc1Cl	LASV entry inh inconclusive, MARV entry inh inconclusive
COc1ccccc1N1CCN(c2ccc(-c3ccccc3)nn2)CC1	CHX counter 42, LASV entry inh 3.5µM, Shiga inhibitor 139, MARV entry inh 1.6µM
CCN(C(=O)CSc1nnnn1C)C1CCS(=O)(=O)C1 (stereo unspecified)	MARV entry inh inconclusive (no result: CHX counter, Shiga inhibitor)
CCOC(=O)c1cnc2c(cnn2CC)c1NN=C(C)C	MARV entry inh inconclusive (no result: CHX counter, Shiga inhibitor)
CC(C)(C)c1ccc(NC(=O)c2ccccc2)c([N+](=O)[O-])c1	CHX counter 35, LASV entry inh inconclusive, Shiga inhibitor 122, MARV entry inh inconclusive
COc1cccc2oc3cc(C#Cc4ccccn4)ccc3c(=O)c12	CHX counter 27, Shiga inhibitor 35 (no result: LASV entry inh, MARV entry inh)
CCNC(=O)c1ccc(NS(=O)(=O)c2ccc3[nH]c(=O)[nH]c3c2)cc1	CHX counter 29.7, Shiga inhibitor 46.1
c1ccc(-c2nn(-c3ccccc3)[n+](-c3ccccc3)n2)cc1	MARV entry inh inconclusive (no result: CHX counter, Shiga inhibitor)
C=CCCC(=O)N1CCC(n2nccc2NC(=O)c2ccc(OC)cc2)CC1	CHX counter 37, MARV entry inh inconclusive
CN(CC(=O)Nc1cccc(F)c1)C(=O)c1cc(-c2ccccc2)nc2ccccc12	MARV entry inh inconclusive (no result: CHX counter, Shiga inhibitor)
Cc1cc(C)n2cc(CSc3ccc(Br)cc3)nc2n1	CHX counter 26, Shiga inhibitor 31
COc1ccc(CNc2oc(COc3ccc(Cl)cc3)nc2C#N)cc1	none
Cc1ccc(/C=C2\SC(=O)N(CCC(=O)N3CCN(C)CC3)C2=O)cc1	CHX counter 26.8, Shiga inhibitor 45.0, MARV entry inh inconclusive
COc1ccc(C(=O)/C=C/c2cn(CC(O)CN(CC(C)C)CC(C)C)c3ccccc23)cc1OC (stereo unspecified)	LASV entry inh inconclusive, MARV entry inh inconclusive
COc1ccccc1NC(=O)CSc1nc(=O)n(Cc2ccncc2)c2c1CCCC2	none (no result: CHX counter, Shiga inhibitor)
O=C(NCc1ccc2c(c1)OCO2)c1ccccc1Cl	none (no result: CHX counter, Shiga inhibitor)
Cc1ccc(CSc2nnc(SCC(=O)N/N=C/c3c(C)nn(-c4ccccc4)c3C)s2)cc1	CHX counter 76, LASV entry inh 8.2µM, Shiga inhibitor 120, MARV entry inh inconclusive
CC(=O)c1cccc(NC(=O)c2ccc(C)o2)c1	CHX counter 26
Cc1ccccc1CSc1nnc(-c2cnccn2)n1C	CHX counter 31, Shiga inhibitor 57, MARV entry inh inconclusive
CC(=O)c1ccc(NC(=O)NCc2ccc(F)cc2)cc1	CHX counter 14, MARV entry inh inconclusive
c1ccc(Cn2c[n+](Cc3ccccc3)cn2)cc1	none (no result: LASV entry inh, MARV entry inh)
c1cc(CNC2=NCCCCC2)ccn1	none
CCOC(=O)C1CCCN(c2c(NCCN3CCCCC3C)c(=O)c2=O)C1 (stereo unspecified)	none (no result: LASV entry inh, MARV entry inh)
Nc1nc(CN2CCN(c3ccccc3F)CC2)nc(Nc2ccc3c(c2)OCCO3)n1	none
CCCCN(C)CCNC(=O)c1nn(-c2ccc(OC)c(Cl)c2)c(=O)c2c1c1ccccc1n2C	LASV entry inh inconclusive (no result: CHX counter, Shiga inhibitor)
CC(Cc1ccco1)NC(=O)c1cccc(S(=O)(=O)N(C)C)c1 (stereo unspecified)	CHX counter 30, LASV entry inh inconclusive, Shiga inhibitor 67, MARV entry inh inconclusive
Brc1ccc(OCc2nc3ccccc3[nH]2)cc1	CHX counter 55, Shiga inhibitor 94 (no result: LASV entry inh, MARV entry inh)
CC(=O)c1ccc(NC(=O)c2noc3c2CCC3)cc1	Shiga inhibitor 63.9 (no result: LASV entry inh, MARV entry inh)
COc1cc(C(=O)O/N=C(\N)Cc2ccc([N+](=O)[O-])cc2)cc(OC)c1OC	LASV entry inh 3.2µM, MARV entry inh 2.5µM
CN(C)CCN(CC1CCCN(Cc2ccccc2F)C1)C(=O)c1ccc(Cl)cc1 (stereo unspecified)	LASV entry inh inconclusive, MARV entry inh 8.9µM
O=C(COc1cc2oc(=O)c3c(c2cc1Cl)CCCC3)NCC1CCC(C(=O)O)CC1 (stereo unspecified)	none (no result: LASV entry inh, MARV entry inh)
COc1ccc(-c2nc3sc(CCNC(=O)C(=O)Nc4cccc(NC(C)=O)c4)c(C)n3n2)cc1	none (no result: CHX counter, Shiga inhibitor, MARV entry inh)
O=C(Nc1c(C(=O)c2ccc(F)cc2)oc2ccccc12)c1cc(-c2ccccc2)on1	none (no result: CHX counter, Shiga inhibitor)
Cc1onc(-c2ccc(Br)cc2)c1C(=O)Nc1ccc(Br)cc1F	none (no result: CHX counter, Shiga inhibitor, MARV entry inh)
O=S(=O)(NCCc1csc2nc(-c3ccccc3)nn12)c1cc(F)ccc1F	none (no result: CHX counter, Shiga inhibitor, MARV entry inh)
O=C(COC(=O)c1ccccc1NCc1ccco1)Nc1ccc2c(c1)OCO2	CHX counter 27, LASV entry inh inconclusive, Shiga inhibitor 62
COc1ccc(CC(=O)O/N=C(\N)c2ccccn2)cc1OC	CHX counter 34.6, LASV entry inh inconclusive, Shiga inhibitor 54.5, MARV entry inh inconclusive
CC(C)c1ccc(/C=N/NC(=O)c2ccccn2)cc1	CHX counter 32, LASV entry inh inconclusive, MARV entry inh 5µM
Cc1snc2sc(C(=O)c3ccc(Br)cc3)c(N)c12	CHX counter 26.6, LASV entry inh inconclusive
Cc1cc(OCc2ccc([N+](=O)[O-])cc2)c2c3c(c(=O)oc2c1)CCCC3	LASV entry inh inconclusive
CCCc1nnc(NC(=O)CCC(=O)N2CCC(C)CC2)s1	none (no result: LASV entry inh, MARV entry inh)
CN(C)c1ccc(CNC(=O)c2ccc(Cn3c(SCc4ccccc4)nc4cccnc43)cc2)cc1	none (no result: CHX counter, LASV entry inh, Shiga inhibitor)
CCC(=O)N1CCN(c2ccc(NC(=O)c3ccco3)cc2Cl)CC1	CHX counter 15, LASV entry inh inconclusive
O=C(NCc1ccncc1)c1ccccc1Nc1ccc(SC(F)F)cc1	MARV entry inh inconclusive
C[C@]12CCC(O)CC1CCC1C2CC[C@]2(C)C(c3cc(C(F)(F)F)n[nH]3)CCC12 (stereo partly specified)	none (no result: LASV entry inh, MARV entry inh)
CC1Cc2cc(S(=O)(=O)NCc3ccccc3)ccc2N1C(=O)C1CCC1 (stereo unspecified)	LASV entry inh inconclusive, MARV entry inh inconclusive
CC1CCCCN1C(=O)CCc1nnc(Cc2c[nH]c3ccccc23)o1 (stereo unspecified)	none (no result: LASV entry inh, MARV entry inh)
COc1ccc(S(=O)(=O)N2CCOC2CNC(=O)C(=O)NCCCN2CCOCC2)cc1C (stereo unspecified)	MARV entry inh inconclusive
CCCCCCN1C=CC(=C/C=C(\C#N)C(=O)OCC)C=C1	none
N#CC1=C(N)Oc2ccc3ccc(O)cc3c2C1c1ccsc1 (stereo unspecified)	MARV entry inh inconclusive
O=C(CSc1nnc(NC(=O)c2ccccc2F)s1)NCC1CCCO1 (stereo unspecified)	CHX counter 17.1, Shiga inhibitor 18.9, MARV entry inh inconclusive
CCOC(=O)C1CCN(C(=O)C2CCN(C(=O)c3ccc([N+](=O)[O-])cc3)CC2)CC1	none
COc1ccc(-n2nnnc2SCc2nc3ccccc3s2)cc1	CHX counter 67.6, LASV entry inh inconclusive, Shiga inhibitor 99.0, MARV entry inh inconclusive
CC(OC(=O)c1cc(Br)ccc1O)C(=O)NC1(C#N)CCCCC1 (stereo unspecified)	none (no result: CHX counter, Shiga inhibitor)
CCNC(=O)N1CCN(CCCC(c2ccc(F)cc2)c2ccc(F)cc2)CC1	LASV entry inh inconclusive, MARV entry inh 10µM (no result: CHX counter, Shiga inhibitor)
COc1ccc(C)cc1S(=O)(=O)N(CC(=O)Nc1ccc2c(c1)OCCO2)Cc1ccccc1	CHX counter 9.8, MARV entry inh inconclusive
